Measured values: PMC9911399, “Two distinct binding modes provide the RNA-binding protein RbFox with extraordinary sequence specificity”
Positions count from the first letter of the chain named. In all, about 16,000 sequences were measured (“ka relative to ugcaugu”: median about 0.0091, highest 2% from about 0.032 on). The sample holds the highest values, similar sequences and a random draw of the others, so the mix is not that of the screen.

T1: RBFOX1 RRM (Homo sapiens, UniProt Q9NWB1 109-208)
T1 sequence: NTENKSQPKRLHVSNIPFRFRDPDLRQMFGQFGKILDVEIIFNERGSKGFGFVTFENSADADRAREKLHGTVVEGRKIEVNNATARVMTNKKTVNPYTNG

B1: AUGGUGU (DNA:RNA)
RNA: GGGAGACCGGAAUUCAGAUUGUCCAUGGUGUUUAAAUCCCGUCGUAGCCACCA
DNA 1: CAATCTGAATTCCGGTCTCCC
DNA 2: TGGTGGCTACGACGGGATT
B2: CAUGUGU (DNA:RNA)
RNA: B1 RNA with A25C, U26A, G27U
DNA 1: CAATCTGAATTCCGGTCTCCC
DNA 2: TGGTGGCTACGACGGGATT
B3: AGAAGGC (DNA:RNA)
RNA: B1 RNA with U26G, G27A, G28A, U29G, U31C
DNA 1: CAATCTGAATTCCGGTCTCCC
DNA 2: TGGTGGCTACGACGGGATT
B4: GAAUGAG (DNA:RNA)
RNA: GGGAGACCGGAAUUCAGAUUGUCCGAAUGAGUUAAAUCCCGUCGUAGCCACCA
DNA 1: CAATCTGAATTCCGGTCTCCC
DNA 2: TGGTGGCTACGACGGGATT
B5: GCGUCGU (DNA:RNA)
RNA: B1 RNA with A25G, U26C, G28U, U29C
DNA 1: CAATCTGAATTCCGGTCTCCC
DNA 2: TGGTGGCTACGACGGGATT
B6: AUGCCGG (DNA:RNA)
RNA: B1 RNA with G28C, U29C, U31G
DNA 1: CAATCTGAATTCCGGTCTCCC
DNA 2: TGGTGGCTACGACGGGATT
B7: AGCGCGG (DNA:RNA)
RNA: B1 RNA with U26G, G27C, U29C, U31G
DNA 1: CAATCTGAATTCCGGTCTCCC
DNA 2: TGGTGGCTACGACGGGATT
B8: AGAACUA (DNA:RNA)
RNA: B1 RNA with U26G, G27A, G28A, U29C, G30U, U31A
DNA 1: CAATCTGAATTCCGGTCTCCC
DNA 2: TGGTGGCTACGACGGGATT
B9: UGGUUUG (DNA:RNA)
RNA: B1 RNA with A25U, U26G, G28U, G30U, U31G
DNA 1: CAATCTGAATTCCGGTCTCCC
DNA 2: TGGTGGCTACGACGGGATT
B10: UGCCCGC (DNA:RNA)
RNA: B1 RNA with A25U, U26G, G27C, G28C, U29C, U31C
DNA 1: CAATCTGAATTCCGGTCTCCC
DNA 2: TGGTGGCTACGACGGGATT
B11: CGAUCGA (DNA:RNA)
RNA: B4 RNA with G25C, A26G, G29C, A30G, G31A
DNA 1: CAATCTGAATTCCGGTCTCCC
DNA 2: TGGTGGCTACGACGGGATT
B12: UGAUCGA (DNA:RNA)
RNA: B4 RNA with G25U, A26G, G29C, A30G, G31A
DNA 1: CAATCTGAATTCCGGTCTCCC
DNA 2: TGGTGGCTACGACGGGATT
B13: UGCCUGC (DNA:RNA)
RNA: B1 RNA with A25U, U26G, G27C, G28C, U31C
DNA 1: CAATCTGAATTCCGGTCTCCC
DNA 2: TGGTGGCTACGACGGGATT
B14: UGAUUGA (DNA:RNA)
RNA: B1 RNA with A25U, U26G, G27A, G28U, U31A
DNA 1: CAATCTGAATTCCGGTCTCCC
DNA 2: TGGTGGCTACGACGGGATT
B15: UGAUCCG (DNA:RNA)
RNA: B4 RNA with G25U, A26G, G29C, A30C
DNA 1: CAATCTGAATTCCGGTCTCCC
DNA 2: TGGTGGCTACGACGGGATT
B16: UGCCUGA (DNA:RNA)
RNA: B1 RNA with A25U, U26G, G27C, G28C, U31A
DNA 1: CAATCTGAATTCCGGTCTCCC
DNA 2: TGGTGGCTACGACGGGATT
B17: UGGUUGU (DNA:RNA)
RNA: B1 RNA with A25U, U26G, G28U
DNA 1: CAATCTGAATTCCGGTCTCCC
DNA 2: TGGTGGCTACGACGGGATT
B18: UGCCUCG (DNA:RNA)
RNA: B1 RNA with A25U, U26G, G27C, G28C, G30C, U31G
DNA 1: CAATCTGAATTCCGGTCTCCC
DNA 2: TGGTGGCTACGACGGGATT
B19: UGUUUGG (DNA:RNA)
RNA: B1 RNA with A25U, U26G, G27U, G28U, U31G
DNA 1: CAATCTGAATTCCGGTCTCCC
DNA 2: TGGTGGCTACGACGGGATT
B20: UGAUUAA (DNA:RNA)
RNA: B4 RNA with G25U, A26G, G29U, G31A
DNA 1: CAATCTGAATTCCGGTCTCCC
DNA 2: TGGTGGCTACGACGGGATT
B21: UGUCCGA (DNA:RNA)
RNA: B1 RNA with A25U, U26G, G27U, G28C, U29C, U31A
DNA 1: CAATCTGAATTCCGGTCTCCC
DNA 2: TGGTGGCTACGACGGGATT
B22: CCAGGCU (DNA:RNA)
RNA: B1 RNA with A25C, U26C, G27A, U29G, G30C
DNA 1: CAATCTGAATTCCGGTCTCCC
DNA 2: TGGTGGCTACGACGGGATT
B23: UAGUUGG (DNA:RNA)
RNA: B1 RNA with A25U, U26A, G28U, U31G
DNA 1: CAATCTGAATTCCGGTCTCCC
DNA 2: TGGTGGCTACGACGGGATT
B24: CCAAUAG (DNA:RNA)
RNA: B4 RNA with G25C, A26C, U28A, G29U
DNA 1: CAATCTGAATTCCGGTCTCCC
DNA 2: TGGTGGCTACGACGGGATT
B25: UCAAGAG (DNA:RNA)
RNA: B4 RNA with G25U, A26C, U28A
DNA 1: CAATCTGAATTCCGGTCTCCC
DNA 2: TGGTGGCTACGACGGGATT
B26: GUUUUAG (DNA:RNA)
RNA: B4 RNA with A26U, A27U, G29U
DNA 1: CAATCTGAATTCCGGTCTCCC
DNA 2: TGGTGGCTACGACGGGATT
B27: GCGGAGC (DNA:RNA)
RNA: B1 RNA with A25G, U26C, U29A, U31C
DNA 1: CAATCTGAATTCCGGTCTCCC
DNA 2: TGGTGGCTACGACGGGATT
B28: CCUUACC (DNA:RNA)
RNA: B4 RNA with G25C, A26C, A27U, G29A, A30C, G31C
DNA 1: CAATCTGAATTCCGGTCTCCC
DNA 2: TGGTGGCTACGACGGGATT
B29: CCGUAGA (DNA:RNA)
RNA: B1 RNA with A25C, U26C, G28U, U29A, U31A
DNA 1: CAATCTGAATTCCGGTCTCCC
DNA 2: TGGTGGCTACGACGGGATT
B30: UGCCUGG (DNA:RNA)
RNA: B1 RNA with A25U, U26G, G27C, G28C, U31G
DNA 1: CAATCTGAATTCCGGTCTCCC
DNA 2: TGGTGGCTACGACGGGATT
B31: UGUGCCG (DNA:RNA)
RNA: B1 RNA with A25U, U26G, G27U, U29C, G30C, U31G
DNA 1: CAATCTGAATTCCGGTCTCCC
DNA 2: TGGTGGCTACGACGGGATT
B32: GUGCCUG (DNA:RNA)
RNA: B1 RNA with A25G, G28C, U29C, G30U, U31G
DNA 1: CAATCTGAATTCCGGTCTCCC
DNA 2: TGGTGGCTACGACGGGATT
B33: UGGUUCC (DNA:RNA)
RNA: B1 RNA with A25U, U26G, G28U, G30C, U31C
DNA 1: CAATCTGAATTCCGGTCTCCC
DNA 2: TGGTGGCTACGACGGGATT
B34: UUGCCUG (DNA:RNA)
RNA: B1 RNA with A25U, G28C, U29C, G30U, U31G
DNA 1: CAATCTGAATTCCGGTCTCCC
DNA 2: TGGTGGCTACGACGGGATT
B35: UGUUGCC (DNA:RNA)
RNA: B4 RNA with G25U, A26G, A27U, A30C, G31C
DNA 1: CAATCTGAATTCCGGTCTCCC
DNA 2: TGGTGGCTACGACGGGATT
B36: UGGUUCG (DNA:RNA)
RNA: B1 RNA with A25U, U26G, G28U, G30C, U31G
DNA 1: CAATCTGAATTCCGGTCTCCC
DNA 2: TGGTGGCTACGACGGGATT
B37: UGCUGGU (DNA:RNA)
RNA: B1 RNA with A25U, U26G, G27C, G28U, U29G
DNA 1: CAATCTGAATTCCGGTCTCCC
DNA 2: TGGTGGCTACGACGGGATT
B38: UGUCCCG (DNA:RNA)
RNA: B4 RNA with G25U, A26G, A27U, U28C, G29C, A30C
DNA 1: CAATCTGAATTCCGGTCTCCC
DNA 2: TGGTGGCTACGACGGGATT
B39: UGGUGCC (DNA:RNA)
RNA: B4 RNA with G25U, A26G, A27G, A30C, G31C
DNA 1: CAATCTGAATTCCGGTCTCCC
DNA 2: TGGTGGCTACGACGGGATT
B40: UGUAGCC (DNA:RNA)
RNA: B4 RNA with G25U, A26G, A27U, U28A, A30C, G31C
DNA 1: CAATCTGAATTCCGGTCTCCC
DNA 2: TGGTGGCTACGACGGGATT
B41: GUCCUGG (DNA:RNA)
RNA: B1 RNA with A25G, G27C, G28C, U31G
DNA 1: CAATCTGAATTCCGGTCTCCC
DNA 2: TGGTGGCTACGACGGGATT

Biological target: T1, RBFOX1 RRM
Test: EMSA; HiTS-Eq, 1 nM pool, 10 min; buffer printed only for the single-RNA assays: 10 mM Tris pH 7.5, 150 mM NaCl, 3.4 mM EDTA, 0.001% NP-40, 30 C
Conditions: tags: His6 N-terminal (pET28a); label: 5' 32P
Outline: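 Purified wild-type or mutant RbFox RRM at increasing concentrations was equilibrated with 1 nM of 5′-radiolabelled RNA carrying 7 randomized nucleotides for 10 min in 50 µL. Unbound RNA was separated by 8% native PAGE and sequenced. Relative association constants came from read-count changes of each RNA species compared with the control reaction, normalised to the cognate motif.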

Row | Binder | binding signal
1 | B1 | 0.0152 KA relative to UGCAUGU
2 | B2 | 0.0132 KA relative to UGCAUGU
3 | B3 | 0.00991 KA relative to UGCAUGU
4 | B4 | 0.0255 KA relative to UGCAUGU
5 | B5 | 0.0171 KA relative to UGCAUGU
6 | B6 | 0.0153 KA relative to UGCAUGU
7 | B7 | 0.0172 KA relative to UGCAUGU
8 | B8 | 0.00165 KA relative to UGCAUGU
9 | B9 | 0.0372 KA relative to UGCAUGU
10 | B10 | 0.0206 KA relative to UGCAUGU
11 | B11 | 0.0185 KA relative to UGCAUGU
12 | B12 | 0.0347 KA relative to UGCAUGU
13 | B13 | 0.0698 KA relative to UGCAUGU
14 | B14 | 0.028 KA relative to UGCAUGU
15 | B15 | 0.0149 KA relative to UGCAUGU
16 | B16 | 0.0398 KA relative to UGCAUGU
17 | B17 | 0.0314 KA relative to UGCAUGU
18 | B18 | 0.0235 KA relative to UGCAUGU
19 | B19 | 0.0271 KA relative to UGCAUGU
20 | B20 | 0.00933 KA relative to UGCAUGU
21 | B21 | 0.0182 KA relative to UGCAUGU

Row | Binder | binding signal
22 | B22 | 0.00926 KA relative to UGCAUGU
23 | B23 | 0.0164 KA relative to UGCAUGU
24 | B24 | 0.00034 KA relative to UGCAUGU
25 | B25 | 0.00877 KA relative to UGCAUGU
26 | B26 | 0.0145 KA relative to UGCAUGU
27 | B27 | 0.0117 KA relative to UGCAUGU
28 | B28 | 0.00281 KA relative to UGCAUGU
29 | B29 | 0.00944 KA relative to UGCAUGU
30 | B30 | 0.0474 KA relative to UGCAUGU
31 | B31 | 0.0199 KA relative to UGCAUGU
32 | B32 | 0.0397 KA relative to UGCAUGU
33 | B33 | 0.0214 KA relative to UGCAUGU
34 | B34 | 0.0452 KA relative to UGCAUGU
35 | B35 | 0.0243 KA relative to UGCAUGU
36 | B36 | 0.0375 KA relative to UGCAUGU
37 | B37 | 0.028 KA relative to UGCAUGU
38 | B38 | 0.0122 KA relative to UGCAUGU
39 | B39 | 0.0219 KA relative to UGCAUGU
40 | B40 | 0.0129 KA relative to UGCAUGU
41 | B41 | 0.0183 KA relative to UGCAUGU
